Compound activity deposited in PubChem BioAssay by National Center for Advancing Translational Sciences (NCATS).
KDM5B inh: blocks human KDM5B histone demethylase activity | Q9UGL1 | KDM5B demethylase, FDH-coupled NADH fluorescence (FDH is formaldehyde dehydrogenase) | Potency, µM (top dose mostly 57.7 µM), actives largely listed as inhibitors | 220,000 compounds, 2.6% hits; active = well fitted inhibition curve with a large enough effect; also: nearly all actives have a fitted effect of over 70% in size
Target sequence (Q9UGL1 whole entry, looked up): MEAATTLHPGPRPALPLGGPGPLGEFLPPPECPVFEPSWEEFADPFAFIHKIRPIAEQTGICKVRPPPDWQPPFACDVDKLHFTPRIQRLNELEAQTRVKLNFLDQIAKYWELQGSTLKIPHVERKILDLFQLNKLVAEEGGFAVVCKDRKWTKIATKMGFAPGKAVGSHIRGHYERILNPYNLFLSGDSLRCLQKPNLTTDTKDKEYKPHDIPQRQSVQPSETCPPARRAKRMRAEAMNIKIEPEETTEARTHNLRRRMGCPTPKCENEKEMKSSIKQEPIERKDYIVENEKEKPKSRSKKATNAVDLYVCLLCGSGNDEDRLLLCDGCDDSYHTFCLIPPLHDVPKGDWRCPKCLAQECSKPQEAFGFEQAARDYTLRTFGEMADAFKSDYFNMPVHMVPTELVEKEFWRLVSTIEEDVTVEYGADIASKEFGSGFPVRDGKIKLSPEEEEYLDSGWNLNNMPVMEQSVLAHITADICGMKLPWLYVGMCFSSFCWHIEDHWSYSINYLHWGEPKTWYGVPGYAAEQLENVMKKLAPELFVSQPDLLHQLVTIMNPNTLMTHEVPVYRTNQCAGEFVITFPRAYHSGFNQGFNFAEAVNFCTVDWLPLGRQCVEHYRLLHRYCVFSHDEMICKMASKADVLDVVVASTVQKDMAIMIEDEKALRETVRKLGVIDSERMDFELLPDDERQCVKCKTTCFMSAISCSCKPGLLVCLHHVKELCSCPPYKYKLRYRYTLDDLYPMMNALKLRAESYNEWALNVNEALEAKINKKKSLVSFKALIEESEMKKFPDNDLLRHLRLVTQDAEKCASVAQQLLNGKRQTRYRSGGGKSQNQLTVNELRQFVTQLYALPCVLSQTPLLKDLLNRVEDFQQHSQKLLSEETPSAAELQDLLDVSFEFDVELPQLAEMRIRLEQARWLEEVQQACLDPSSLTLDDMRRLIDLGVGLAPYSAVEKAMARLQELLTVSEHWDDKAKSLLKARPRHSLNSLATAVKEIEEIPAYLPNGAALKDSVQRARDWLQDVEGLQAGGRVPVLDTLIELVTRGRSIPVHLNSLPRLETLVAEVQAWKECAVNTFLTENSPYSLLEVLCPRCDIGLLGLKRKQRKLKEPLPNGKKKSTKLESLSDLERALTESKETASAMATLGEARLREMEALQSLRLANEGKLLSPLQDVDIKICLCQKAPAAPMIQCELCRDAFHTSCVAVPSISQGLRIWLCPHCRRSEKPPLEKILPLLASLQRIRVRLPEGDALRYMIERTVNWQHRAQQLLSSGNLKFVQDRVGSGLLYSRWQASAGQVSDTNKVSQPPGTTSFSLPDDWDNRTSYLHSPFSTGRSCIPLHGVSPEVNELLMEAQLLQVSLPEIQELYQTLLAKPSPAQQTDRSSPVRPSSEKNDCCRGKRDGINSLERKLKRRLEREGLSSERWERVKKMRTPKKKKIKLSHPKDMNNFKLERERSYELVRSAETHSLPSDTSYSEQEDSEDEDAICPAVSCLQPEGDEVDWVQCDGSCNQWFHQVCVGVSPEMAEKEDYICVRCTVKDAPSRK
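Coupled FDH/NAD⁺ fluorescence readout. KDM5BΔAP 200 nM final; compound titration, 10 min RT preincubation; substrate mix 12.5 µM H3K4me3, 25 µM 2-OG, 50 µM Fe(II), 100 µM ascorbate, 0.25 mM NAD⁺, 0.25 U/mL FDH; ΔRFU over 30 min.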
Hits are given with their value. The sample as a whole holds a higher share of hits than the screen did.

For Cc1ccccc1C(=O)NC(c1ccccc1)C(C)(C)C (centres undefined) the results were KDM5B inh inactive.
For CCOc1ccc(-n2c(SCC(=O)Nc3ccccc3OCC)nc3[nH]ncc3c2=O)cc1 the results were KDM5B inh inactive.
For FC(F)(F)c1ccc(-c2cnc([C@@H]3COCCN3Cc3ccccn3)[nH]2)cc1 the results were KDM5B inh inactive.
For COc1cccc(CSc2nc3ccncc3n2Cc2cccc(OC)c2)c1 the results were KDM5B inh inactive.
Screening O=C(O)/C=C/C(=O)Nc1ccc(Cl)c(C(F)(F)F)c1 returned KDM5B inh inactive.
`COc1ccc2ccc(OC(=O)c3ccc(CNC(C)=O)cc3)cc2c1` gave KDM5B inh inactive.
Screening Cc1ccc(CN(C)C(C)c2ccc(S(C)(=O)=O)cc2)cc1 (centres undefined) returned KDM5B inh inactive.
`N#Cc1cccc(C(=O)NCc2nnc3ccc(-c4ccc(F)cc4)nn23)c1` gave KDM5B inh 28µM.
For O=C(CC1CCCC1)N1CCN(c2nc3ccccc3o2)CC1 the results were KDM5B inh inactive.
COC(=O)[C@@H]1Cc2c([nH]c3ccccc23)[C@H]2C[C@@H](NC(C)C)C[C@@H](c3ccc(C)cc3)N21 was read as KDM5B inh 28µM.
For Cc1ccc(C(=O)NCC(=O)NCCN2CCc3ccccc3C2)cc1 the results were KDM5B inh inactive.
`Cc1ccc(Cl)cc1NC(=O)Cn1nc(C(=O)O)c2ccccc2c1=O` gave KDM5B inh inactive.
`O=C(Nc1ccc2oc(C3CC3)nc2c1)c1cc[n+]([O-])cc1` gave KDM5B inh inactive.
For Cc1cc(-c2csc(Nc3ccc(O)cc3)n2)ccc1F the results were KDM5B inh inactive.
CSc1cccc(NC(=O)C2CC3C=CC2C3)c1 (centres undefined) was read as KDM5B inh inactive.
For O=C(Cc1c[nH]c2ncc(-c3ccccc3)cc12)NCc1cnccn1 the results were KDM5B inh inactive.
For Cc1cc(C)cc(NC(=O)CSc2nc3nccnc3c(=O)n2CCc2ccccc2)c1 the results were KDM5B inh inactive.
COc1ccc(-c2ccc3nnc(CNC(=O)c4cc(F)ccc4F)n3n2)cc1 was read as KDM5B inh 28µM.
`Cc1ccnc(CC(C)N(C)C(=O)c2cc(-c3cnn(C)c3)nc3ccccc23)c1` (centres undefined) gave KDM5B inh 22µM.
`O=S(=O)(N[C@H]1CO[C@H]2[C@@H]1OC[C@@H]2Nc1nccc(-c2cccs2)n1)c1cccs1` gave KDM5B inh 22µM.
`COc1ccc(-c2nc(N)nc(C)c2-c2ccc(OC)c(OC)c2)c(O)c1` gave KDM5B inh inactive.
For COCc1nc2nc(-c3ccccc3)c(-c3ccccc3O)cc2n1C the results were KDM5B inh inactive.
Cc1ccc(C)c(-c2cc(C(=O)O)c3cccc(C)c3n2)c1 was read as KDM5B inh inactive.
For O=C(Nc1cc(F)ccc1F)c1ccc2c(Cl)c3c(nc2c1)CCCC3 the results were KDM5B inh inactive.
COc1ccccc1C(=O)NC1CCN(c2cn[nH]c(=O)c2)CC1 was read as KDM5B inh inactive.
Screening Cc1cc(C)c(NC(=O)CN2CCCN(c3ccc(C(F)(F)F)cn3)CC2)c(Cl)c1 returned KDM5B inh inactive.
Screening O=C(NC1CCNCC1)c1cc(C2CC2)nc2onc(C3CCCN3)c12 (centres undefined) returned KDM5B inh 79µM.
CCOCCCNC(=O)/C(C#N)=C\c1ccc(NC(C)=O)cc1 was read as KDM5B inh inactive.
O=C(c1ccccc1)N1CCC(Oc2cccc(F)c2)C1 (centres undefined) was read as KDM5B inh inactive.
CCCCNC(=O)/C=C/C(=O)Nc1cc(Cl)cc(Cl)c1 was read as KDM5B inh inactive.
`Cc1cn2nc(C(=O)NCCC3=CCCCC3)cc2c(N2CCCC2)n1` gave KDM5B inh 10µM.
Screening Cc1cccc2c(C(=O)N3CCN(Cc4ccccc4)CC3)cc(-c3cccnc3)nc12 returned KDM5B inh inactive.
Fc1ccccc1CN1CCCN(Cc2cn(-c3ccccc3)nn2)CC1 was read as KDM5B inh inactive.
Screening O=C(Nc1ccc2ncnc(N3CCCCC3)c2c1)c1cc(F)ccc1F returned KDM5B inh inactive.
COCCNC(=O)c1ccc2c(c1)NC(C)(COc1ccc(OC)cc1)CO2 (centres undefined) was read as KDM5B inh 35µM.
COc1ccc2nc(NS(=O)(=O)c3ccc(C)cc3)c(Nc3ccc4c(c3)OCO4)nc2c1 was read as KDM5B inh inactive.
`COc1ccc(-c2nc3c(c(-c4ccccc4)n2)CN(C(=O)c2ccc(F)cc2)CC3)cc1` gave KDM5B inh inactive.
`COc1cccc(NC(=O)CCC2CCN(S(=O)(=O)c3ccccc3)CC2)c1` gave KDM5B inh 28µM.
COc1ccc([C@@H]2CC(=O)C3=C(C2)Nc2[nH][nH]c(=O)c2[C@H]3c2cccc(Br)c2)cc1OC was read as KDM5B inh inactive.
For CNC(=O)c1cccc(NC(=O)CC2C=CCC2)c1 (centres undefined) the results were KDM5B inh inactive.
For O=C(Cn1c(NCc2ccccc2)nc2ccccc21)Nc1ccc2c(c1)OCCO2 the results were KDM5B inh inactive.
For O=C(CCC(=O)c1ccc2c(c1)OCCCO2)OCc1ccccc1Cl the results were KDM5B inh inactive.
For Cc1ccc(NC(=O)CN(C)Cc2cc(=O)oc3c(C)c(O)ccc23)cc1 the results were KDM5B inh inactive.
For CC(C)CN1C(=O)C2(CC(=O)Nc3c2cnn3Cc2ccccc2Cl)c2ccccc21 (centres undefined) the results were KDM5B inh inactive.
`O=C(O)c1ccc(S(=O)(=O)NCc2ccco2)cc1` gave KDM5B inh inactive.
`Cc1ccc(NC(=O)C2CCCC2)cc1Cl` gave KDM5B inh inactive.
Screening O=C1Cc2c(-c3ccc(Oc4ccccc4)cc3)n[nH]c2CN1Cc1ccccc1F returned KDM5B inh inactive.
`COc1cc(C(=O)N2CCC[C@H]2c2nc(-c3ccccc3Cl)no2)cc(OC)c1OC` gave KDM5B inh inactive.
Cc1oc(-c2ccccc2)nc1CC(=O)Nc1ccc(Cl)cc1Cl was read as KDM5B inh inactive.
For O=C1CN(Cc2ccccc2)CCN1c1ccc(Cl)nn1 the results were KDM5B inh inactive.
`C[S+](=O)([O-])c1ccc(-c2ncc3c(n2)OCCN(c2ccccc2)C3=O)cc1` gave KDM5B inh inactive.
For O=C(NCc1cccs1)c1nc(-c2cccc(C(F)(F)F)c2)c2ccccn12 the results were KDM5B inh inactive.
Screening COCCOc1cc2c(cc1CO)OCO2 returned KDM5B inh inactive.
`COc1ccc(-c2nnc3ccc(Nc4ccc(Cl)cc4)nn23)cc1` gave KDM5B inh inactive.
For CN(C)c1ccc(-c2nnc([C@H]3CCN(CC4CC4)C3)o2)cc1 the results were KDM5B inh 32µM.
For NCc1cccc(NC(=O)c2ccncc2)c1 the results were KDM5B inh inactive.
